High-throughput results (PubChem)
Sampled rows, rich in hits. Any-hit rate of the full collection: about 3.4%.
GPR151 ag: activators of human GPR151, primary screen, cell-based, PathHunter beta-arrestin, luminescence; 1% of 650,000 active; G-protein coupled receptor 151 (Homo sapiens), Q8TDV0; activation, % at 11.2 µM; PathHunter beta-arrestin GPR151 cells; in the data active = activation above about 4.9%;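 also: 0% = median of compound wells and 100% = cells with positive control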
FBW7 activator: FBW7 E3 ligase activators, primary screen, biochemical, AlphaScreen, human. F-box/WD repeat-containing protein 7 (Homo sapiens), Q969H0. AlphaScreen FBW7–phospho-cyclin E peptide binding, activator screen. normalized activity (activation), % at 26.1 µM. 0.13% of 650,000 active; in the data active = normalized activity above about 1.9%;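 also: purified mutant Fbw7 with reduced substrate affinity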
Target sequence (Q969H0 whole entry, looked up): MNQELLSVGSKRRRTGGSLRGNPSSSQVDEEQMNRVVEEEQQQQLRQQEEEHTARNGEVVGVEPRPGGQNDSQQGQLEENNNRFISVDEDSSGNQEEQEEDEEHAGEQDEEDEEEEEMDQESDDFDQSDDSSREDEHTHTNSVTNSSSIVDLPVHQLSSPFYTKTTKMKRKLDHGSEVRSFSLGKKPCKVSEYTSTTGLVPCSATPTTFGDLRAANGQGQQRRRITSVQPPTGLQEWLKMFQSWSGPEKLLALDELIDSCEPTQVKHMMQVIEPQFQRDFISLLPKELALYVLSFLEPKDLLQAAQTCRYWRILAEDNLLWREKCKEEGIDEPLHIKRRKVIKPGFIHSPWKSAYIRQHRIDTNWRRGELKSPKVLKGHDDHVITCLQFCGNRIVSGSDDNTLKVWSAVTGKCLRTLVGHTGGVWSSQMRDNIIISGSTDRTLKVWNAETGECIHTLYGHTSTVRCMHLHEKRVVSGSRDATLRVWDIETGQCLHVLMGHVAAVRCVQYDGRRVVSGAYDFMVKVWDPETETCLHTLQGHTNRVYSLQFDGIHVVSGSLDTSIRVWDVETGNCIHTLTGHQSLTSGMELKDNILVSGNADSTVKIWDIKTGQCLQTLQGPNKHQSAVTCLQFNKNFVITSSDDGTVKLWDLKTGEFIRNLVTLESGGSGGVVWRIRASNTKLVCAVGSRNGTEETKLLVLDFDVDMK
MITF inh: MITF inhibitors, primary screen, biochemical, AlphaScreen, human. AID 1259374, 2018. inhibition, % at 2.6 µM. 0.91% of 650,000 active. AlphaScreen MITF homodimerization, bead proximity signal. Microphthalmia-associated transcription factor (Homo sapiens), O75030; in the data active = inhibition above about 50%;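 also: 0% = vehicle wells with protein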
TEAD-YAP block: TEAD-YAP interaction inhibition, primary screen, TEAD-YAP interaction inhibitor project, luminescence, HEK-TIYL cells; TEAD-Gal4/YAP UAS-luciferase luminescence; inhibition, % at 9.12 µM; 1.4% of 640,000 active; AID 1259422, 2018; in the data active = inhibition above about 32%;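 also: 0% = median of test compound wells and 100% = reference inhibitor wells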
GPR151 conf act: GPR151 activators, triplicate retest, confirmation, cell-based, PathHunter beta-arrestin, luminescence. shares compounds with GPR151 ag. GPR151 PathHunter beta-arrestin cells, 90 min; % of EA-reagent control over plate median. activation, % at 11.2 µM. 6,700 tested, under 10 active. AID 1508609, 2020;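 active = mean percent activation across replicates above the confirmation screen cutoff of 4.91%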
GPR119 counter: GPR119 activators in beta-arrestin cells, counter-screen for GPR151 activator project, cell-based, PathHunter beta-arrestin, luminescence, triplicate; activation, % at 11.2 µM; AID 1508611, 2020; 0.3% of 6,700 active; 90 min; 0 = compound-well median, 100 = enzyme-acceptor control; shares compounds with GPR151 ag;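 active = mean percent activation in the counterscreen above 29.09%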;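 also: counterscreen on off-target GPR119 to flag nonselective hits from the GPR151 activator screen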
Active calls of the source: *; . = no result shown; ! = not active in a repeat.

SMILES | GPR151 ag | FBW7 activator | MITF inh | TEAD-YAP block | GPR151 conf act | GPR119 counter
N#CC(C#N)=Cc1ccc(O)c(O)c1 | -1 | 0 | 74*! | 8 | . | .
CC(=O)N1C(=O)N([N+](=O)[O-])C2C1N([N+](=O)[O-])C(=O)N2C(C)=O (stereo not given) | 0 | 0 | 12 | 1 | . | .
COc1cc(/C=C2/C(=O)NC(=O)N(Cc3ccc(F)cc3)C2=O)cc(OC)c1O | 0 | -1 | 11 | 10 | . | .
CCCC[N+]12CCC(CC1)C(C(=O)c1cccs1)C2 (stereo not given) | 5.8* | 0 | 24 | -8 | 1 | -3
CCOc1cccc(CN2CCN(Cc3ccccc3)CC2)c1O | 0 | 0 | 5 | -4 | . | .
CCOC(=O)c1nc2ccccc2c(=O)n1-c1c(F)cccc1F | -2 | 0 | 5 | -2 | . | .
O=c1oc2ccccc2c(O)c1C(c1ccc2c(c1)OCO2)c1c(O)c2ccccc2oc1=O | 15* | 0 | -10 | -7 | 0 | 4
COc1ccc(Cl)cc1NC1=NCCCS1 | 0 | 0 | 3 | -7 | . | .
CN1/C(=C/C=C2C(=O)NC(=S)NC2=O)C(C)(C)c2ccccc21 | 0 | 1 | 8 | -4 | . | .
CCCCC/C=C\C/C=C\C/C=C\C/C=C\CCCC(=O)NCCO | 7.1* | . | 10 | . | 0 | -8
CN1CCN(c2ccc([N+](=O)[O-])c(NCCO)c2)CC1 | 11* | 0 | -4 | 0 | 0 | 1
COc1ccccc1N1CCN(Cc2ccc([N+](=O)[O-])cc2)CC1 | 5.5* | 0 | 37 | 8 | -1 | 8
CCCc1nc2c(Cl)cc(Cl)cc2c(=O)n1-c1ccccc1C(F)(F)F | 1 | 0 | 14 | -8 | . | .
Clc1ccc(CNc2cc(Cl)ncn2)cn1 | -1 | 0 | 22 | 9 | . | .
O=c1c2ccccc2nc(/C=C/c2ccccc2)n1-c1ccc(Cl)cc1 | 4.9* | 0 | -19 | 12 | 0 | -6
COC(=O)c1c(N)n(Cc2ccc(Cl)cc2)c2nc3ccccc3nc12 | -1 | 0 | 4 | 2 | . | .
CCN1CC2(COC)CC[C@H](O)C34C5C[C@@H]6C(OC)C[C@@](O)(C5[C@H]6OC(C)=O)[C@@H](CC23)[C@@H]14 (stereo not given in full) | 5.4* | 0 | -1 | 3 | 0 | 8
CCOC(=O)C1=C(C)OC(N)=C(C#N)C12C(=O)N1c3c(cc(CC)cc32)C(C)CC1(C)C (stereo not given) | 9.0* | 0 | 11 | 4 | 0 | -8
O=[N+]([O-])c1ccc([As](=O)(O)O)cc1 | -2 | 0 | -9 | 2 | . | .
O=c1[nH]c(=S)[nH]c(O)c1N=Nc1ccc2c(c1)OCCO2 | -9 | 0 | -8 | -28 | . | .
N#Cc1c(Cl)c(Cl)nc(N2CCCNCC2)c1Cl | 6.1* | 0 | -5 | 0 | 1 | 13
COC(=O)CCNCCc1c[nH]c2ccc(OC)cc12 | 2 | 1 | -3 | -6 | . | .
C=C(C)[C@@H]1C2C(=O)O[C@H]1[C@H]1OC(=O)[C@@]34OC3C[C@]2(O)[C@@]14C (stereo not given in full) | 7.9*! | 0 | 18 | 5 | 0 | -10
CC1CCC(N2CCN(C(=O)Cc3ccccc3)CC2)CC1 (stereo not given) | 1 | 0 | 36 | -3 | . | .
Cc1ccc(CC(=O)N2CCN(Cc3ccc4c(c3)OCO4)CC2)cc1 | 2 | 0 | 11 | -1 | . | .
SMILES | GPR151 ag | FBW7 activator | MITF inh | TEAD-YAP block | GPR151 conf act | GPR119 counter
COc1ccc(C2C([N+](=O)[O-])=C(N)Oc3c2c(=O)oc2ccccc32)cc1OC (stereo not given) | 1 | 0 | 19 | -7 | . | .
Clc1cccc(N2CCN(Cc3ccccc3)CC2)c1 | 1 | 0 | 2 | 13 | . | .
CCOc1ccccc1NC(=O)N1CCC2(CC1)OCCO2 | 13* | 0 | 11 | 8 | -1 | -2
Cc1[nH]c2cc3c(C(F)(F)F)cc(=O)[nH]c3cc2c1C | 3 | 0 | 3 | 32 | . | .
O=C(O)c1c2c(nc3ccccc13)CCNC2 | 6.9* | 0 | -2 | -9 | 1 | 8
CC(Cc1cccnc1)NCc1c(C(=O)N2CCCCCCC2)nc2ccc(Cl)cn12 (stereo not given) | 5.0* | 0 | -5 | -10 | 0 | -2
O=[N+]([O-])c1c(Cl)cc(Cl)c2nonc12 | 2 | 0 | 7 | 2 | . | .
COc1cccc(C(c2c(O)[nH]c(=O)[nH]c2=O)N2CCCC(C)C2)c1OC (stereo not given) | 19* | 0 | 17 | 4 | 0 | 8
Cc1csc(NC(=O)c2cccn(Cc3ccc(Cl)cc3)c2=O)n1 | 4.9* | 0 | 17 | -2 | -1 | -16
C=C[C@H]1CN2CC[C@H]1C[C@H]2[C@H](O)c1ccnc2ccccc12 | 5.4*! | 0 | -1 | 20 | -1 | 3
CCc1ccc(CN2CCN(C(=O)Cc3ccccc3)CC2)cc1 | 0 | 0 | 33 | 11 | . | .
CCOc1ccc(-n2c(/C=C/c3ccccc3)nc3ccccc3c2=O)cc1 | 6.9* | 0 | -4 | 13 | 0 | -6
